Assay outcomes: PubChem BioAssay, National Center for Advancing Translational Sciences (NCATS)
Vaccinia Venus – inhibitors of vaccinia virus (Venus reporter); Vaccinia virus Venus reporter expression, fluorescence; Potency, µM (titrated, usually from 36.5 µM), for inactives: at the top dose activity change, negative = inhibition, usual class: inhibitors; 330,000 tested, 0.46% active; calls by dose curve; tested in A549 cells; further: nearly all actives have a fitted effect of over 30% in size
Giardia FBPA inh – inhibitors of Giardia lamblia fructose-1,6-bisphosphate aldolase; Potency, µM (titrated, usually from 59.6 µM), for the others: at the highest dose activity, negative = inhibition, hits mostly inhibitors; 290,000 tested, 0.71% active; A8B2U2; purified Giardia FBPA; active means well fitted inhibition curve with a large enough effect; inconclusive means small, poorly fitted or top-dose-only effect, or effect the other way; further: nearly all actives have a fitted effect of over 55% in size
Target sequence (A8B2U2 whole entry, looked up): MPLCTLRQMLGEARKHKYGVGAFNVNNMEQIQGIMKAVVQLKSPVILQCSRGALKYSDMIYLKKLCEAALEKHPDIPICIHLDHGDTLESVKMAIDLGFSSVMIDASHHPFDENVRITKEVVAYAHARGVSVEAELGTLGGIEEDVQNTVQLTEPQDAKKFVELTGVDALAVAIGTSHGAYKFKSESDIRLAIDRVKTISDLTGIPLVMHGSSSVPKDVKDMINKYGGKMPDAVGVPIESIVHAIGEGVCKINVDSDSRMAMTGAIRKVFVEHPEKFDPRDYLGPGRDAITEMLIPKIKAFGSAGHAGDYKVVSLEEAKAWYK
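40 nM FBPA preincubated 10 min at RT with compound (up to 57.5 uM final), then substrate plus GAPDH/TPI/NAD/arsenate coupling and diaphorase/resazurin added. Fluorescence read after 20 min at RT, 525/598 nm.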
FMDV inh – foot and mouth disease virus antiviral activity; Potency, µM (highest dose often 57.9 µM), for the others: at the top dose activity change, negative = inhibition, most hits filed as inhibitors; FMDV antiviral cell-based qHTS; 410,000 tested, 1.2% active; calls by dose curve; tested in HEK293T cells; further: read-out not given here; nearly all actives have a fitted effect of over 45% in size
Vaccinia mCherry – inhibitors of vaccinia virus infection (mCherry reporter signal). Potency, µM (top dose mostly 36.5 µM), inactives show top-dose activity change, negative = inhibition, actives largely listed as inhibitors. 310,000 tested, 0.63% active. Vaccinia virus mCherry reporter infection, fluorescence. AID 720579; calls by dose curve; tested in A549 cells; further: nearly all actives have a fitted effect of over 35% in size
Active calls of the source: *; i = inactive; ? = inconclusive; nt = not tested or not shown; [ ] = another dose, or the depositor's remark. Shown are actives, neighbours in structure and some others; about 2.2% of the full set was active somewhere. On the % scale 0 is the no-effect control and ±100 the full control effect; potency means the concentration at half of the fitted maximal effect.

SMILES	Vaccinia Venus	Giardia FBPA inh	FMDV inh	Vaccinia mCherry
COc1ccc(/C=C/C(=O)NCC2Cc3cccc(-c4nc(C)cnc4C)c3O2)cc1OC (stereo not drawn)	-9%	nt	-14%	i
CCCC(=O)N1CCCC(c2cc(C(=O)Nc3ccccc3)no2)C1 (stereo not drawn)	-7%	nt	20µM*	-3%
COc1ccc(CCNC(=O)c2ccc3nc(N4CCOCC4)sc3c2)cc1OC	-5%	5%	-19%	i
COCCn1c(C)cc(C(=O)COC(=O)c2ccccc2Br)c1C	-9%	-11%	35µM*	-10%
O=C(CNC(=O)C12CC3CC(CC(C3)C1)C2)N1CCN(S(=O)(=O)/C=C/c2ccccc2)CC1	-10%	1%	40µM*	-9%
Cc1ccc(NC(=O)c2ccc(NCCCN3CCOCC3)c([N+](=O)[O-])c2)cc1Cl	?	5%	32µM*	?
CCc1nnc(NC(=O)c2nc(Cl)ccc2Cl)s1	nt	nt	-12%	nt
CCc1ccc2[nH]c3nc(N/N=C/c4ccc(O)cc4O)nnc3c2c1	-25%	18%	-18%	1.8µM*
CCc1ccc(NC(=O)c2cnc(N3CCN(c4ccccn4)CC3)c3ccccc23)cc1	?	-3%	11µM*	-30%
O=C(CSc1nc2ccccc2n1-c1ccccc1)Nc1ncc(Cl)cc1Cl	20%	7%	-7%	6.3µM*
CN(c1ccccc1)S(=O)(=O)c1ccc(NC(=O)CC(=O)c2ccccc2)cc1	-7%	nt	40µM*	i
COc1cc(SC#N)ccc1N=Cc1c(C)[nH]n(-c2ccc(Cl)cc2)c1=O	-8%	4%	-4%	i
COC(=O)N1C(C)=Cc2ccccc2C1C/C(C)=C/C(C)=O (stereo not drawn)	nt	-1%	nt	nt
O=C(O)CCNS(=O)(=O)c1ccc2ccccc2c1	nt	15%	37%	nt
O=C1NC2C(O)C(O)C(O)C(O)C2c2cc3c(c(O)c21)OCO3 (stereo not drawn)	0.28µM*	nt	?	2.2µM*
FC(F)(F)c1cccc(NC(=S)NC(c2ccccc2)c2ccccc2)c1	?	-1%	25µM*	?
CCCCCCCn1c(=O)c(C(=O)OC)c(N)c2ccccc21	-11%[7.34 µM]	0%	13µM*	-6%[7.34 µM]
COc1ccc(C2c3[nH]c4ccc(OC)cc4c3CCN2C(=O)Nc2ccccc2)cc1 (stereo not drawn)	-21%	nt	?	?
CCCC[C@@H](C)/C=C(C)/C=C(\C)C(=O)NC1=C[C@@](O)(/C=C/C=C/C=C/C(=O)NC2=C(O)CCC2=O)[C@@H]2O[C@@H]2C1=O	nt	-9%	nt	nt
COc1ccc(O)c(/C=N/NC(=S)Nc2cccc(S(=O)(=O)N(C)C)c2)c1	?	-4%	0%	2µM*
OC1C(Br)=Cc2ccccc21 (stereo not drawn)	-6%	nt	nt	16%
O=[N+]([O-])c1c(Nc2ccc(O)cc2)cc(Cl)c2nonc12	?	5%	22µM*	?
O=C(CC1(c2cccc(F)c2)CC(=O)N(Cc2cccnc2)C1=O)N1CCCCCCC1 (stereo not drawn)	-7%	nt	1%	-11%
CC[n+]1c(/C=C/Nc2ccccc2)oc2ccc(OC)cc21	9%	-13%	-2%	-7%
CC1CCCN(c2ncnc3c2cnn3-c2ccc(Cl)cc2)C1 (stereo not drawn)	-5%	-1%	25µM*	i
SMILES	Vaccinia Venus	Giardia FBPA inh	FMDV inh	Vaccinia mCherry
NC(=S)N/N=C/c1ccc(-c2cccc([N+](=O)[O-])c2)o1	5µM*	-3%	-6%	4.5µM*
Cc1ccnc2c(O)cccc12	5%	nt	nt	-12%
CC1(C(=O)O)NCCc2cc(O)c(O)cc21 (stereo not drawn)	-9%	nt	-13%	-12%
COc1ccc2nc(C)cc(Sc3nc4ccccc4s3)c2c1	1.4µM*	?	16µM*	0.79µM*
CCCNC(=O)COC(=O)c1ccccc1C(=O)c1ccc(Cl)c([N+](=O)[O-])c1	14µM*	-4%	11µM*	?
Cc1nc2ccc(NC(=O)N(C)c3ccccc3)cc2s1	-7%	2%	-2%	-23%
Cc1ccc(-n2[nH]c(=O)c3cccnc32)cc1	nt	0%	52%	nt
CN(C)c1ccc(-[n+]2c(-c3ccccc3)cc(-c3ccccc3)cc2-c2ccccc2)cc1	?	4%	32µM*	-20%
COc1cc(CN2CCc3nc(N4CCN(c5ccccn5)CC4)ncc3C2)cc(OC)c1OC	?	nt	?	-7%
CCCCN1C(=O)/C(=C/C=C/c2ccco2)C(=O)NC1=S	50%	-23%	-7%	-15%
COc1ccc(C(=O)NC(c2ccc(OC)c(OC)c2)c2cc(Cl)c3cccnc3c2O)cc1 (stereo not drawn)	?	nt	nt	4.5µM*
COc1cc(=O)n2c(c1C(=O)NC(C)c1ccco1)CCN(C(=O)c1ccccc1SC)CC2 (stereo not drawn)	0%	nt	23%	i
